Reference: PubChem BioAssay AID1159580 (chemical genetic matrix, 2015)
“And” between values parts separate entries of the source, which are not always exact repeats. Equal entries are not always repeated. The campaign covered roughly 5,500 compounds. About 2,000 (36%) were called active. Not shown: some 18% with an inconclusive outcome. Rule as the data show it: active = normalized growth mostly below about 0.91 (no sharp cut-off); inconclusive = no clear call, values can overlap the other calls; inactive = mostly above about 0.92. The list shows a part of the results.

Assay: chemical genetic growth profiling, strain panel (AID 1159580);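 also: tested at 20 µM; growth read once vehicle control cultures reached saturation at 30 °C; 1 = growth at the plate median or of vehicle wells; lower values mean less growth of the strain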
Conditions: S. cerevisiae deletion strains, growth OD

Measured: normalized growth

O=C1C=CC(=C(c2ccc(O)cc2)c2ccc(O)cc2)C=C1
inactive: locus YAL013W, strain DEP1, active compounds read low 0.985 | locus YAL021C, strain ccr4, active compounds read low 1 | locus YAL026C, strain drs2, active compounds read low 0.972 | locus YAL030W, strain snc1, active compounds read low 1 | locus YBL061C, strain skt5, active compounds read low 0.982 | locus YBR009C, strain hhf1, active compounds read low 0.981 | locus YBR021W, strain FUR4, active compounds read low 0.992 | locus YBR023C, strain chs3, active compounds read low 0.968 | locus YBR171W, strain sec66, active compounds read low 0.968 | locus YBR229C, strain ROT2, active compounds read low 0.991 | locus YBR231C, strain swc5, active compounds read low 0.987 | locus YBR279W, strain paf1, active compounds read low 0.99 | locus YCL011C, strain gbp2, active compounds read low 0.972 | locus YCL016C, strain dcc1, active compounds read low 1.01 | locus YCL029C, strain bik1, active compounds read low 0.99 | locus YCL069W, strain vba3, active compounds read low 0.959 | locus YCR088W, strain abp1, active compounds read low 0.975 | locus YDL005C, strain med2, active compounds read low 0.977 | locus YDL035C, strain GPR1, active compounds read low 1 | locus YDL040C, strain nat1, active compounds read low 0.991 | locus YDL074C, strain BRE1, active compounds read low 1.06 | locus YDL101C, strain DUN1, active compounds read low 1 | locus YDL134C, strain PPH21, active compounds read low 0.998 | locus YDL185W, strain tfp1, active compounds read low 1 | locus YDL192W, strain arf1, active compounds read low 0.982 | locus YDR001C, strain nth1, active compounds read low 0.975 | locus YDR069C, strain doa4, active compounds read low 0.952 | locus YDR101C, strain arx1, active compounds read low 0.995 | locus YDR137W, strain rgp1, active compounds read low 0.988 | locus YDR150W, strain NUM1, active compounds read low 1.01 | locus YDR159W, strain sac3, active compounds read low 0.972 | locus YDR162C, strain NBP2, active compounds read low 1.01 | locus YDR195W, strain ref2 0.927 | locus YDR297W, strain sur2, active compounds read low 0.987 | locus YDR318W, strain mcm21, active compounds read low 0.982 | locus YDR334W, strain swr1, active compounds read low 0.962 | locus YDR335W, strain msn5, active compounds read low 0.968 | locus YDR388W, active compounds read low 0.972 | locus YDR392W, strain spt3, active compounds read low 0.986 | locus YDR502C, strain sam2, active compounds read low 1 | locus YEL003W, strain gim4, active compounds read low 0.974 | locus YEL037C, strain rad23, active compounds read low 0.973 | locus YEL061C, strain CIN8 (second series), active compounds read low 0.938 | locus YEL061C, strain CIN8, active compounds read low 1.01 | locus YER015W, strain faa2, active compounds read low 0.99 | locus YER016W, strain bim1, active compounds read low 0.983 | locus YER110C, active compounds read low 0.976 | locus YER111C, strain swi4, active compounds read low 0.969 | locus YER155C, strain BEM2 (second series), active compounds read low 1.01 | locus YER155C, strain BEM2, active compounds read low 0.997 | locus YER167W, strain BCK2, active compounds read low 0.993 | locus YFR010W, strain ubp6, active compounds read low 0.945 | locus YGL078C, strain dbp3, active compounds read low 0.994 | locus YGL086W, strain mad1, active compounds read low 0.986 | locus YGL167C, strain pmr1, active compounds read low 0.994 | locus YGL173C, strain kem1, active compounds read low 0.98 | locus YGL227W, strain vid30, active compounds read low 0.971 | locus YGL240W, strain doc1, active compounds read low 0.983 | locus YGL248W, strain PDE1, active compounds read low 0.991 | locus YGL253W, strain hxk2, active compounds read low 0.967 | locus YGR078C, strain PAC10, active compounds read low 1.03 | locus YGR135W, strain pre9, active compounds read low 1 | locus YGR229C, strain SMI1, active compounds read low 1.02 | locus YGR252W, strain gcn5, active compounds read low 0.97 | locus YHR013C, strain ard1, active compounds read low 0.985 | locus YHR027C, strain rpn1, active compounds read low 1 | locus YHR030C, strain SLT2, active compounds read low 0.994 and 1.04 | locus YHR079C, strain IRE1 (second series), active compounds read low 0.989 | locus YHR079C, strain IRE1, active compounds read low 1.05 | locus YHR094C, strain hxt1, active compounds read low 0.989 | locus YHR129C, strain ARP1, active compounds read low 0.994 | locus YHR142W, strain chs7, active compounds read low 0.962 | locus YHR200W, strain rpn10, active compounds read low 0.988 | locus YIL066C, strain RNR3, active compounds read low 0.992 | locus YIL073C, strain SPO22, active compounds read low 0.976 | locus YIL125W, strain kgd1, active compounds read low 0.995 | locus YIR030C, strain dcg1, active compounds read low 0.986 | locus YJL092W, strain hpr5, active compounds read low 0.953 | locus YJL095W, strain BCK1 (second series), active compounds read low 0.975 | locus YJL095W, strain BCK1, active compounds read low 1.03 and 1.02 | locus YJL115W, strain asf1, active compounds read low 0.966 | locus YJL129C, strain trk1, active compounds read low 0.965 | locus YJL134W, strain LCB3, active compounds read low 0.994 | locus YJL154C, strain vps35, active compounds read low 0.98 | locus YJL164C, strain tpk1, active compounds read low 1 | locus YJL166W, strain qcr8, active compounds read low 0.984 | locus YJL168C, strain set2, active compounds read low 0.98 | locus YJL187C, strain SWE1 (second series), active compounds read low 0.998 | locus YJL187C, strain SWE1, active compounds read low 0.993 | locus YJR043C, strain POL32, active compounds read low 1.04 | locus YJR066W, strain TOR1, active compounds read low 0.979
